# Results: PMC8384837, “Expanding the binding specificity for RNA recognition by a PUF domain”
# Legend:
# Experiment in all cases: yeast three-hybrid, YBZ-1, SC-Leu-His + 0.5 mM 3-AT, 4 days
# Details in all cases: tags: N-Gal4 AD-HA kept; label: inside an RPR1-promoter hybrid RNA with tandem MS2 sites; ssRNA
# PUM1 PUF domain R5-QLS = PUM1 PUF domain R5-QLS (Homo sapiens, UniProt Q14671 828-1176, C1007Q;R1008L;Q1011S)
# Outline: (§1)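 The interaction score is the logarithmic change in variant frequency from input to selection. It uses log2, with a pseudocount of 1 for absent variants, and frequencies came from PCR-amplified, Illumina-sequenced repeat regions. The libraries were Pumilio-1 PUF domains randomized at the three base-contacting residues per repeat, co-expressed with matching RNA elements in strain YBZ-1 (LexA–MS2 coat fusion, HIS3 reporter). Plating lasted four days on SC-Leu (input) or SC-Leu-His + 0.5 mM 3-AT (selection).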
# PUM1 PUF domain R4-LHQ = PUM1 PUF domain R4-LHQ (Homo sapiens, UniProt Q14671 828-1176, N971L)
# Outline: as §1
# PUM1 PUF domain R4-HNS = PUM1 PUF domain R4-HNS (Homo sapiens, UniProt Q14671 828-1176, N971H;H972N;Q975S)
# Outline: as §1
# PUM1 PUF domain R4-GFW = PUM1 PUF domain R4-GFW (Homo sapiens, UniProt Q14671 828-1176, N971G;H972F;Q975W)
# Outline: as §1
# PUM1 PUF domain R4-FGR = PUM1 PUF domain R4-FGR (Homo sapiens, UniProt Q14671 828-1176, N971F;H972G;Q975R)
# Outline: as §1
# PUM1 PUF domain R4-SPM = PUM1 PUF domain R4-SPM (Homo sapiens, UniProt Q14671 828-1176, N971S;H972P;Q975M)
# Outline: as §1
# PUM1 PUF domain R5-KTN = PUM1 PUF domain R5-KTN (Homo sapiens, UniProt Q14671 828-1176, C1007K;R1008T;Q1011N)
# Sequence of PUM1 PUF domain R5-KTN (Q14671 828-1176 C1007K/R1008T/Q1011N): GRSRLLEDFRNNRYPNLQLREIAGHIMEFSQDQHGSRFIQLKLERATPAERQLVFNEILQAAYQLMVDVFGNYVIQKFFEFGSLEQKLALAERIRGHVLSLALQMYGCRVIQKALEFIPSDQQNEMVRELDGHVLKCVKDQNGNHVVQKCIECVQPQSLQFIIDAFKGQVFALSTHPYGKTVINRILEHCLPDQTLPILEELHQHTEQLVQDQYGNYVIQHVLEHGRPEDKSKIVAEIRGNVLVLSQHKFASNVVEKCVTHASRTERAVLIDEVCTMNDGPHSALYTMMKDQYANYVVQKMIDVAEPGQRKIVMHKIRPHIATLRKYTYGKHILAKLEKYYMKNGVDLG
# Outline: as §1
# PUM1 PUF domain R2-LWF = PUM1 PUF domain R2-LWF (Homo sapiens, UniProt Q14671 828-1176, N899L;Y900W;Q903F)
# Outline: as §1
# PUM1 PUF domain R3-VRI = PUM1 PUF domain R3-VRI (Homo sapiens, UniProt Q14671 828-1176, C935V;Q939I)
# Outline: as §1
# PUM1 PUF domain R4-RLF = PUM1 PUF domain R4-RLF (Homo sapiens, UniProt Q14671 828-1176, N971R;H972L;Q975F)
# Outline: as §1
# PUM1 PUF domain R3-LWS = PUM1 PUF domain R3-LWS (Homo sapiens, UniProt Q14671 828-1176, C935L;R936W;Q939S)
# Outline: as §1
# PUM1 PUF domain R4-RMT = PUM1 PUF domain R4-RMT (Homo sapiens, UniProt Q14671 828-1176, N971R;H972M;Q975T)
# Outline: as §1
# PUM1 PUF domain R6-RWC = biological target: T1, PUM1 PUF domain R6-RWC (Homo sapiens, UniProt Q14671 828-1176, N1043R;Y1044W;Q1047C)
# T1 sequence: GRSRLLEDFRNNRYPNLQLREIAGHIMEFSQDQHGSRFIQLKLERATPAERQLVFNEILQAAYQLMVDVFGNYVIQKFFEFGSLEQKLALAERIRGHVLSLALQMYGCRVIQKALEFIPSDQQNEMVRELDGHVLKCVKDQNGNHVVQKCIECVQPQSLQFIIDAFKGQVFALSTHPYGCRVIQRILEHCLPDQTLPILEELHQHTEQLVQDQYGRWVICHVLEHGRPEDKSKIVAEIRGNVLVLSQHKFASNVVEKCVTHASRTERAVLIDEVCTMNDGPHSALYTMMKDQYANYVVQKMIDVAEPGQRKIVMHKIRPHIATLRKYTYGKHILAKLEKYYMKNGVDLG
# Outline: as §1
# PUM1 PUF domain R1-KPC = PUM1 PUF domain R1-KPC (Homo sapiens, UniProt Q14671 828-1176, S863K;R864P;Q867C)
# Outline: as §1
# PUM1 PUF domain R1-LRR = PUM1 PUF domain R1-LRR (Homo sapiens, UniProt Q14671 828-1176, S863L;Q867R)
# Outline: as §1
# PUM1 PUF domain R1-RCL = PUM1 PUF domain R1-RCL (Homo sapiens, UniProt Q14671 828-1176, S863R;R864C;Q867L)
# Outline: as §1
# PUM1 PUF domain R1-SVR = PUM1 PUF domain R1-SVR (Homo sapiens, UniProt Q14671 828-1176, R864V;Q867R)
# Outline: as §1
# PUM1 PUF domain R5-NLL = PUM1 PUF domain R5-NLL (Homo sapiens, UniProt Q14671 828-1176, C1007N;R1008L;Q1011L)
# Sequence of PUM1 PUF domain R5-NLL (Q14671 828-1176 C1007N/R1008L/Q1011L): as the sequence (Q14671 828-1176 C1007K/R1008T/Q1011N) above, with K180N, T181L, N184L counted along it
# Outline: as §1
# PUM1 PUF domain R5-NKR = PUM1 PUF domain R5-NKR (Homo sapiens, UniProt Q14671 828-1176, C1007N;R1008K;Q1011R)
# Sequence of PUM1 PUF domain R5-NKR (Q14671 828-1176 C1007N/R1008K/Q1011R): as the sequence (Q14671 828-1176 C1007K/R1008T/Q1011N) above, with K180N, T181K, N184R counted along it
# Outline: as §1
# PUM1 PUF domain R7-IMG = PUM1 PUF domain R7-IMG (Homo sapiens, UniProt Q14671 828-1176, S1079I;N1080M;E1083G)
# Sequence of PUM1 PUF domain R7-IMG (Q14671 828-1176 S1079I/N1080M/E1083G): as the sequence (Q14671 828-1176 C1007K/R1008T/Q1011N) above, with K180C, T181R, N184Q, S252I, N253M, E256G counted along it
# Outline: as §1
sequence,measurement,setting,value
GGCUAGAACUAGUGGAUCCCCCGGCGCCCGGCGGCUCGAGCCCGGGUAAGUGUGAAUAGUCUGCAUGCCGCCGGGCGCCAUGCCUGCAGGUCGACUCUAGAAAACAUG,binding signal,PUM1 PUF domain R5-QLS,2.16 log2 enrichment (interaction score)
GGCUAGAACUAGUGGAUCCCCCGGCGCCCGGCGGCUCGAGCCCGGGUAAGUGUAUAUAGUCUGCAUGCCGCCGGGCGCCAUGCCUGCAGGUCGACUCUAGAAAACAUG,binding signal,PUM1 PUF domain R4-LHQ,6.92 log2 enrichment (interaction score)
same,binding signal,PUM1 PUF domain R4-HNS,4.08 log2 enrichment (interaction score)
same,binding signal,PUM1 PUF domain R4-GFW,4.86 log2 enrichment (interaction score)
same,binding signal,PUM1 PUF domain R4-FGR,2.32 log2 enrichment (interaction score)
same,binding signal,PUM1 PUF domain R4-SPM,3.22 log2 enrichment (interaction score)
GGCUAGAACUAGUGGAUCCCCCGGCGCCCGGCGGCUCGAGCCCGGGUAAGUGUCAAUAGUCUGCAUGCCGCCGGGCGCCAUGCCUGCAGGUCGACUCUAGAAAACAUG,binding signal,PUM1 PUF domain R5-KTN,3.79 log2 enrichment (interaction score)
GGCUAGAACUAGUGGAUCCCCCGGCGCCCGGCGGCUCGAGCCCGGGUAAGUGUAAAAAGUCUGCAUGCCGCCGGGCGCCAUGCCUGCAGGUCGACUCUAGAAAACAUG,binding signal,PUM1 PUF domain R2-LWF,6.96 log2 enrichment (interaction score)
GGCUAGAACUAGUGGAUCCCCCGGCGCCCGGCGGCUCGAGCCCGGGUAAGUGUAAAUAGUCUGCAUGCCGCCGGGCGCCAUGCCUGCAGGUCGACUCUAGAAAACAUG,binding signal,PUM1 PUF domain R4-HNS,1.42 log2 enrichment (interaction score)
same,binding signal,PUM1 PUF domain R3-VRI,4.31 log2 enrichment (interaction score)
same,binding signal,PUM1 PUF domain R4-RLF,4.74 log2 enrichment (interaction score)
same,binding signal,PUM1 PUF domain R3-LWS,4.31 log2 enrichment (interaction score)
same,binding signal,PUM1 PUF domain R4-GFW,4.78 log2 enrichment (interaction score)
same,binding signal,PUM1 PUF domain R4-SPM,3.49 log2 enrichment (interaction score)
same,binding signal,PUM1 PUF domain R5-QLS,0.83 log2 enrichment (interaction score)
same,binding signal,PUM1 PUF domain R4-RMT,3.47 log2 enrichment (interaction score)
same,binding signal,PUM1 PUF domain R6-RWC,4.89 log2 enrichment (interaction score)
GGCUAGAACUAGUGGAUCCCCCGGCGCCCGGCGGCUCGAGCCCGGGUAAGUGUACAUAGUCUGCAUGCCGCCGGGCGCCAUGCCUGCAGGUCGACUCUAGAAAACAUG,binding signal,PUM1 PUF domain R4-FGR,2.88 log2 enrichment (interaction score)
same,binding signal,PUM1 PUF domain R4-SPM,0.15 log2 enrichment (interaction score)
GGCUAGAACUAGUGGAUCCCCCGGCGCCCGGCGGCUCGAGCCCGGGUAAGUGUAAAUUGUCUGCAUGCCGCCGGGCGCCAUGCCUGCAGGUCGACUCUAGAAAACAUG,binding signal,PUM1 PUF domain R1-KPC,4.34 log2 enrichment (interaction score)
same,binding signal,PUM1 PUF domain R1-LRR,2.97 log2 enrichment (interaction score)
GGCUAGAACUAGUGGAUCCCCCGGCGCCCGGCGGCUCGAGCCCGGGUAAGUGUAAACAGUCUGCAUGCCGCCGGGCGCCAUGCCUGCAGGUCGACUCUAGAAAACAUG,binding signal,PUM1 PUF domain R2-LWF,1.17 log2 enrichment (interaction score)
GGCUAGAACUAGUGGAUCCCCCGGCGCCCGGCGGCUCGAGCCCGGGUAAGUGUAAAUCGUCUGCAUGCCGCCGGGCGCCAUGCCUGCAGGUCGACUCUAGAAAACAUG,binding signal,PUM1 PUF domain R1-RCL,3.05 log2 enrichment (interaction score)
same,binding signal,PUM1 PUF domain R1-LRR,2.97 log2 enrichment (interaction score)
same,binding signal,PUM1 PUF domain R1-SVR,3.35 log2 enrichment (interaction score)
GGCUAGAACUAGUGGAUCCCCCGGCGCCCGGCGGCUCGAGCCCGGGUAAGUGUAAGUAGUCUGCAUGCCGCCGGGCGCCAUGCCUGCAGGUCGACUCUAGAAAACAUG,binding signal,PUM1 PUF domain R3-LWS,6.62 log2 enrichment (interaction score)
GGCUAGAACUAGUGGAUCCCCCGGCGCCCGGCGGCUCGAGCCCGGGUAAGUGUAAUUAGUCUGCAUGCCGCCGGGCGCCAUGCCUGCAGGUCGACUCUAGAAAACAUG,binding signal,PUM1 PUF domain R3-VRI,0.57 log2 enrichment (interaction score)
same,binding signal,PUM1 PUF domain R3-LWS,4.58 log2 enrichment (interaction score)
GGCUAGAACUAGUGGAUCCCCCGGCGCCCGGCGGCUCGAGCCCGGGUAAGUGUUAAUAGUCUGCAUGCCGCCGGGCGCCAUGCCUGCAGGUCGACUCUAGAAAACAUG,binding signal,PUM1 PUF domain R5-NLL,2.94 log2 enrichment (interaction score)
same,binding signal,PUM1 PUF domain R5-NKR,5.24 log2 enrichment (interaction score)
GGCUAGAACUAGUGGAUCCCCCGGCGCCCGGCGGCUCGAGCCCGGGUAAGUUUAAAUAGUCUGCAUGCCGCCGGGCGCCAUGCCUGCAGGUCGACUCUAGAAAACAUG,binding signal,PUM1 PUF domain R7-IMG,3.68 log2 enrichment (interaction score)
